From PubChem BioAssay (NCI) come the findings set out here.

Several values for one entry are separate records, joined by “and”; a condition that tells them apart may be missing. Equal values may be shown once. Compounds without any hit were thinned out: in the full panel of roughly 83,000, 20% have a hit.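 Values shown are percent growth following 48 h exposure of cells in 96-well plates to a single concentration of compound; below 10 was considered active.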 Activity calls are given as the source filed them.

The test system of this assay is MDA-MB-468 breast. Description: NCI-60 one-dose screen, 48 h (100 = growth as untreated, 0 = no growth, -100 = all killed). Conditions: 10 µM unless noted.
As for `O=C1C=CC2(O)OC(c3ccccc3)CC(=O)C2=C1O` (stereo unspecified), the growth is 70.7% (inactive).

With `O=C(O)c1cccc2oc(-c3ccccc3O)nc12`, the growth is 35.2% (inactive).

As for `COc1cc(C2C=C(c3ccc(Cl)cc3)N=C3SC(C)=CN32)cc(OC)c1OC` (stereo unspecified), the growth was 80.2% (inactive).

In the case of `CCn1c(Sc2nnc(NC(C)=O)s2)nc2c1c(=O)n(C)c(=O)n2C`, the growth is 87.5% (inactive).

With `O=C1Nc2cc(Cl)ccc2/C1=C\c1ccc(OCc2ccc([N+](=O)[O-])cc2)cc1`, the growth was 52% (inactive).

As to `CC(C)(C)CC(C)(C)Cc1ccc(OCCOCC[N+](C)(C)Cc2ccccc2)cc1`, the growth is -35.3% (active).

Take `COC(=O)c1[nH]c(=O)c(C#N)c(C(=O)OC)c1C(=O)c1ccccc1`: the growth was 102% (inactive).

For the compound `COC(=O)c1c2c(c(C)[n+]([O-])c1C)C(=O)C=C(NCc1ccc(Br)cc1)C2=O`, the growth is -60.1% (active).

With `NC(N)=N/N=C/c1ccc(-c2ccc(-c3cc(Cl)cc(Cl)c3)s2)cc1`, the growth is -47.1% (active).

On to `CC1(C)OC2COC3(C(=O)O)OC(C)(C)OC3C2O1` (stereo unspecified), for which the growth was 93.6% (inactive).

Regarding `CC(=O)CC1CCCC1c1ccc2ccccc2c1` (stereo unspecified), the growth was 101% (inactive).

Regarding `Brc1c[n+](Cc2ccc3ccccc3c2)cn1Cc1ccc2ccccc2c1`, the growth is -29.1% (active).

As to `O=C(CSc1nnc(-c2ccc(Cl)cc2)o1)c1ccccc1`, the growth was 97.1% (inactive).

As to `Cn1c(=O)c2c(c3ccccc31)OC(N)=C(C#N)C21C(=O)c2ccccc2C1=O`, the growth is 96.4% (inactive).

As for `O=C(Nc1ncc(Cc2cc(C(F)(F)F)ccc2Cl)s1)c1cccs1`, the growth was -0.706% (active).

Consider `CCN1CCN(Cc2ccc(C(=O)Nc3nc4ccc(Oc5ccnc(C(=O)NC)c5)cc4s3)cc2C(F)(F)F)CC1`, for which the growth was 36.1% (inactive).

For the compound `O=C1OC(C(O)C(O)CO)C(O)=C1O` (stereo unspecified), the growth is 88.7% (inactive) and 117% (inactive).

Consider `CNC(=O)c1cc(-c2ccc(NC(=O)Nc3ccc(N4CCN(C)CC4)c(C(F)(F)F)c3)cc2)nc2cccnc12`, for which the growth is -73.8% (active).

Regarding `O=C(Nc1ccccc1Cl)Oc1ccc(-c2ccccc2)cc1`, the growth is 115% (inactive).

As for `O=C(CSc1nc2ccc([N+](=O)[O-])cc2[nH]1)Nc1cccc(Cl)c1`, the growth was -10.4% (active).

Regarding `CCOC(=O)n1cc(-c2nonc2-c2cn(C)c3ncccc23)c2cc(F)ccc21`, the growth is -7.17% (active).

Turning to `Cc1cc(N[C@@H]2CCC[C@H](Nc3ccnc4cc(Cl)ccc34)C2)nc(N2CCCCCC2)n1`, the growth was -65.8% (active).

With `Cc1nn(-c2ccccc2)c(N)c1N=C1NC(=O)/C(=C/c2ccc(Br)cc2)S1`, the growth was 86.6% (inactive).

For the compound `NS(=O)(=O)c1ccc(-n2cc(-c3cccc(NC(=O)c4ccc(N5CCOCC5)c(C(F)(F)F)c4)c3)nn2)cc1`, the growth is 36.7% (inactive).

With `O=c1[nH]c(-c2ccccn2)nc2sc3c(c12)CCCCCC3`, the growth is 37.8% (inactive).

For the compound `COc1ncnc2[nH]cc(CN3CCN(c4ccc(F)cc4)CC3)c12`, the growth was 108% (inactive).
